Common to all, as to test: DAPPL (digital affinity profiling via proximity ligation, sequencing); 10 mM Tris-HCl pH 7.5, 50 mM NaCl, 1 mM DTT, 4% glycerol, room temperature, 30 min; GST-TFs on glutathione beads, 16-mer random dsDNA library, 0.1% formaldehyde crosslink after washing; high values mean tight binding
One test has as its target T1, FLI1 (Homo sapiens, UniProt Q01543 1-452).
T1 sequence: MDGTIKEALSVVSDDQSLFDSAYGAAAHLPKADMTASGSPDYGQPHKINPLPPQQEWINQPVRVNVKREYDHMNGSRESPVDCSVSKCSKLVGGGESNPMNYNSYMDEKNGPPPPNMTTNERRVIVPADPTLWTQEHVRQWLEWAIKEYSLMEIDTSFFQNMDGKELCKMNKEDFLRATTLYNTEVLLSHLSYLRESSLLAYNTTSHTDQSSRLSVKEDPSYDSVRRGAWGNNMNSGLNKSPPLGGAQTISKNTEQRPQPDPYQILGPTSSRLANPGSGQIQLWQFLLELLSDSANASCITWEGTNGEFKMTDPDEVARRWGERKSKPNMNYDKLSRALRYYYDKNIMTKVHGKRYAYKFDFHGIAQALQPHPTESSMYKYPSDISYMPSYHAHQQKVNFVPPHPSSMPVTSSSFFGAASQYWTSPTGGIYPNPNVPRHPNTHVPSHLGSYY
As to conditions: protein: recombinant; tags: N-terminal GST; dsDNA, one strand shown. The essentials: (§1)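 Human transcription factors were made in yeast as GST fusions, captured on glutathione beads and barcoded with DNA. With a tag-only sample included, the pool was incubated with 200 nmole of a random double-stranded 16-mer DNA library in Tris/NaCl/DTT/glycerol buffer at room temperature for 30 min, then crosslinked with 0.1% formaldehyde after washing, ligated by proximity, amplified and sequenced. For binding signal, each hexamer's read frequency for a factor is divided by its frequency for the tag-only sample.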

The next test deals with T2, ELK1 (Homo sapiens, UniProt P19419 1-428).
T2 sequence: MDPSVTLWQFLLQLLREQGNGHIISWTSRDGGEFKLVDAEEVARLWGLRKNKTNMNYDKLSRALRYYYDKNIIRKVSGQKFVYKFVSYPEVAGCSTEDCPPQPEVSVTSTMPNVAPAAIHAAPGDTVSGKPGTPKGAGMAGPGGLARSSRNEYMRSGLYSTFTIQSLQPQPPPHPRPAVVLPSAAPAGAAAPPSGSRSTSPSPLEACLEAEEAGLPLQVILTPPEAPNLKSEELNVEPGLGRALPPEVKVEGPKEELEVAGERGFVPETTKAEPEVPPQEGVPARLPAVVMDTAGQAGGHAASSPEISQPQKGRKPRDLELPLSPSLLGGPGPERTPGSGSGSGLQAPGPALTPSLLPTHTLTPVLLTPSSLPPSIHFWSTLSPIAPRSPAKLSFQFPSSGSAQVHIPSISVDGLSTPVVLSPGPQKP
As to conditions: protein: recombinant; tags: N-terminal GST; dsDNA, one strand shown. The procedure, abridged: as §1

The target in the next test is T3, GABPA (Homo sapiens, UniProt Q06546 1-454).
T3 sequence: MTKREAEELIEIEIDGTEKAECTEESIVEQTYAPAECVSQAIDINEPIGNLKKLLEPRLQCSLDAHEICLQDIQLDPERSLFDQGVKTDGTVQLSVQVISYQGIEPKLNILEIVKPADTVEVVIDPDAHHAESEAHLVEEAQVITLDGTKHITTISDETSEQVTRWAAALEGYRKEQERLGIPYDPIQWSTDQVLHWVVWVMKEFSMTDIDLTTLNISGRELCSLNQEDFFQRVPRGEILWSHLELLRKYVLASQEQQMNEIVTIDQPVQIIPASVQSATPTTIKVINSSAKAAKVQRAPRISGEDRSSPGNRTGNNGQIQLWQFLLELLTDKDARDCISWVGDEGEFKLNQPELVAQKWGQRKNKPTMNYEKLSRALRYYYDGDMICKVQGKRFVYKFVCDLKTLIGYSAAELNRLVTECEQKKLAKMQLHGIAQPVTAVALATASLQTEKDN
Conditions: protein: recombinant; tags: N-terminal GST; dsDNA, one strand shown. The procedure, abridged: as §1

The target in the next test is T4, ERG (Homo sapiens, UniProt P11308 1-479).
T4 sequence: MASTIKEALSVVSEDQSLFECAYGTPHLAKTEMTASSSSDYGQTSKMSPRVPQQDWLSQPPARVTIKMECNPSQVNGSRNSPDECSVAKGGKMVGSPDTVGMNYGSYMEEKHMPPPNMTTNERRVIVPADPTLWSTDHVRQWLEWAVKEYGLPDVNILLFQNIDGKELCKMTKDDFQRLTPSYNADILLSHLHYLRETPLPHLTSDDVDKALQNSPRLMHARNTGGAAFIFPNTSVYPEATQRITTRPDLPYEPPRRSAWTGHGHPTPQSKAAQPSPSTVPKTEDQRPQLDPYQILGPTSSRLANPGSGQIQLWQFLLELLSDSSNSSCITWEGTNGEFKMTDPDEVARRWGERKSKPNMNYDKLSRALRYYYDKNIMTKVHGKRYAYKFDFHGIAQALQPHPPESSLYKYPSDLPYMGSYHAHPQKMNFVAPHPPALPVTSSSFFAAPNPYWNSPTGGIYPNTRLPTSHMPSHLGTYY
Conditions: protein: recombinant; tags: N-terminal GST; dsDNA, one strand shown. The procedure, abridged:
as §1

For the next test, the target named is ELF1 (Homo sapiens, UniProt P32519 1-619). Conditions: protein: recombinant; tags: N-terminal GST; dsDNA, one strand shown. The procedure, abridged:
as §1

The target in another test is T5, EHF (Homo sapiens, UniProt Q9NZC4 1-300).
T5 sequence: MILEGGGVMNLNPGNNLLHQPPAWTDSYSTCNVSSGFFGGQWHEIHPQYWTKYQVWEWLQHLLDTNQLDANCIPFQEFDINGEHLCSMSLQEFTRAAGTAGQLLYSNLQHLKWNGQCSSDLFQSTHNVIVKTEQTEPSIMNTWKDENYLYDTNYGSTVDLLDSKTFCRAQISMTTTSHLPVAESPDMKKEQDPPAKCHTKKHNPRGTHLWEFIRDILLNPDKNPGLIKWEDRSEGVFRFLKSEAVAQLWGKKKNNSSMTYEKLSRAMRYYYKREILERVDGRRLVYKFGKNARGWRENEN
Conditions: protein: recombinant; tags: N-terminal GST; dsDNA, one strand shown. The essentials:
as §1

A further test deals with SPI1 (Homo sapiens, UniProt P17947 1-270). As to conditions: protein: recombinant; tags: N-terminal GST; dsDNA, one strand shown. The essentials:
as §1

The next test has as its target SPIB (Homo sapiens, UniProt Q01892 1-262). Conditions: protein: recombinant; tags: N-terminal GST; dsDNA, one strand shown. The essentials: as §1
In the next test the target is T6, ELK3 (Homo sapiens, UniProt P41970 1-407).
T6 sequence: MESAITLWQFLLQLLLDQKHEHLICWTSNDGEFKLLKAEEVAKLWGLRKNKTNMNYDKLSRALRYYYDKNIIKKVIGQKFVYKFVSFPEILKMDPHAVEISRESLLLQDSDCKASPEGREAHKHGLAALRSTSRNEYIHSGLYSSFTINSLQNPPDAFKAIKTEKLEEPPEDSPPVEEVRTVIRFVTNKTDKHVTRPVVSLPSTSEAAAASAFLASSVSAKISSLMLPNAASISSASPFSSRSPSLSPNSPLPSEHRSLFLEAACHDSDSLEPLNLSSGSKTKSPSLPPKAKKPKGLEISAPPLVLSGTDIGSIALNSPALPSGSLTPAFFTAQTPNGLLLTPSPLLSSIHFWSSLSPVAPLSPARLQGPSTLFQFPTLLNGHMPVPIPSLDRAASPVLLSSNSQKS
Conditions: protein: recombinant; tags: N-terminal GST; dsDNA, one strand shown. The procedure, abridged: as §1

The next test addresses T7, FEV (Homo sapiens, UniProt Q99581 1-238).
T7 sequence: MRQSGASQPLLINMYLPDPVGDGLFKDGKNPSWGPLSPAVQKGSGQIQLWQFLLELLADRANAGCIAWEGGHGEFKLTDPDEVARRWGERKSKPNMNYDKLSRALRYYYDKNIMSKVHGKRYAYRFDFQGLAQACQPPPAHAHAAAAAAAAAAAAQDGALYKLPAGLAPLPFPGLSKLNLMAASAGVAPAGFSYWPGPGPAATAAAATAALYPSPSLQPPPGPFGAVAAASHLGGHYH
As to conditions: protein: recombinant; tags: N-terminal GST; dsDNA, one strand shown. The essentials: as §1

A further test has as its target ETV5 (Homo sapiens, UniProt P41161 1-510). As to conditions: protein: recombinant; tags: N-terminal GST; dsDNA, one strand shown. The essentials: as §1
The target in the next test is HSF1 (Homo sapiens, UniProt Q00613 1-529). Conditions: protein: recombinant; tags: N-terminal GST; chain copies: 3; dsDNA, one strand shown. The procedure, abridged:
as §1

For the next test, the target named is T8, SPIC (Homo sapiens, UniProt Q8N5J4 1-248).
T8 sequence: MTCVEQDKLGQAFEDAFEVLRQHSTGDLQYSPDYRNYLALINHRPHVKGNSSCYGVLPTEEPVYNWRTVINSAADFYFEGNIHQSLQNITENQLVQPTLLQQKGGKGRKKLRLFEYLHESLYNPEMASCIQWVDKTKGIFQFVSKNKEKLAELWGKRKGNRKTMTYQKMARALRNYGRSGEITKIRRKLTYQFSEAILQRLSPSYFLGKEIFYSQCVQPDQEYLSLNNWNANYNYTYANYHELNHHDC
As to conditions: protein: recombinant; tags: N-terminal GST; dsDNA, one strand shown. The procedure, abridged: as §1

The target in the next test is ELF4 (Homo sapiens, UniProt Q99607 1-663). As to conditions: protein: recombinant; tags: N-terminal GST; dsDNA, one strand shown. The essentials:
as §1

For another test, the target named is T9, ELK4 (Homo sapiens, UniProt P28324-2 1-405).
T9 sequence: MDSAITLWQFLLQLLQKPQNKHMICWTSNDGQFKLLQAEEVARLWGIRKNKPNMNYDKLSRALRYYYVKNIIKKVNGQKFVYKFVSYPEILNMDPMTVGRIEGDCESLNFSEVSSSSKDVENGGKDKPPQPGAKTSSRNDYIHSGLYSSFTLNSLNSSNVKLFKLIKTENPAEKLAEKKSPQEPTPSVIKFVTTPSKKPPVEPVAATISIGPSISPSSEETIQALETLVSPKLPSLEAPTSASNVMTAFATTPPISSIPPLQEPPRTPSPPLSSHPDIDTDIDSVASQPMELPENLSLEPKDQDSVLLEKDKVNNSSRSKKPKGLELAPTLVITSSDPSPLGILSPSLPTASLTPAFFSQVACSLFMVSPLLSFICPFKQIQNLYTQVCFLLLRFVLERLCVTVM
Conditions: protein: recombinant; tags: N-terminal GST; dsDNA, one strand shown. The essentials:
as §1

The next test has as its target T10, ETV2 (Homo sapiens, UniProt O00321 1-342).
T10 sequence: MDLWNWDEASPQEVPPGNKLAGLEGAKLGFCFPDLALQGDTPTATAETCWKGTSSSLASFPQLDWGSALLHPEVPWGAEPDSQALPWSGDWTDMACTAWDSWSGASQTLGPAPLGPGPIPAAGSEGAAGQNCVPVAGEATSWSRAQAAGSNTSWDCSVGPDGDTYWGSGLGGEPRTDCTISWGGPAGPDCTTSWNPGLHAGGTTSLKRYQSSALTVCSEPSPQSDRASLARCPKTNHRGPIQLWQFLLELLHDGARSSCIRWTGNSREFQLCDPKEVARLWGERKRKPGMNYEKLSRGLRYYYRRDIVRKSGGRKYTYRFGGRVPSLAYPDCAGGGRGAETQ
Conditions: protein: recombinant; tags: N-terminal GST; dsDNA, one strand shown. The procedure, abridged: as §1

The next test deals with T11, ELF3 (Homo sapiens, UniProt P78545 1-371).
T11 sequence: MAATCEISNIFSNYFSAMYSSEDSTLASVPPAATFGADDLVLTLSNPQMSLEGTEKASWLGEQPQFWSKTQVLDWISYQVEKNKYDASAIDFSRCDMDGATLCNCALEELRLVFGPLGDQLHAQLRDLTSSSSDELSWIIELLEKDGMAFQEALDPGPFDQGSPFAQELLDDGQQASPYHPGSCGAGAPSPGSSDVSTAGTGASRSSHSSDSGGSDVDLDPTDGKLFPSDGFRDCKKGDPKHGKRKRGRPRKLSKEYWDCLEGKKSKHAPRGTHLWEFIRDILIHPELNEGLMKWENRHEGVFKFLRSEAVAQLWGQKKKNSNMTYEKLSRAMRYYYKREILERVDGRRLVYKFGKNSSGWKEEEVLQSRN
Conditions: protein: recombinant; tags: N-terminal GST; dsDNA, one strand shown. The essentials:
as §1

The target in another test is CRX (Homo sapiens, UniProt O43186 1-299). As to conditions: protein: recombinant; tags: N-terminal GST; dsDNA, one strand shown. The procedure, abridged: as §1
Chain of CRX (O43186 whole entry): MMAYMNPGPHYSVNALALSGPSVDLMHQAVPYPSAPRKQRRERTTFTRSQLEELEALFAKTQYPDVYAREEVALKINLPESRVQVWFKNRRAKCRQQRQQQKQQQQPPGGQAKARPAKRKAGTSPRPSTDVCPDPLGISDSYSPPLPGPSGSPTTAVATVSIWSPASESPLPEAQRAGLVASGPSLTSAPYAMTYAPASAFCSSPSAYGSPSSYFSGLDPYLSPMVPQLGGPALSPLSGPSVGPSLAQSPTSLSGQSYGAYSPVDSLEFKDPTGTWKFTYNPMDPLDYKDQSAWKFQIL
The target in the next test is ETV1 (Homo sapiens, UniProt P50549 1-477). As to conditions: protein: recombinant; tags: N-terminal GST; dsDNA, one strand shown. The essentials: as §1
Chain of ETV1 (P50549 whole entry): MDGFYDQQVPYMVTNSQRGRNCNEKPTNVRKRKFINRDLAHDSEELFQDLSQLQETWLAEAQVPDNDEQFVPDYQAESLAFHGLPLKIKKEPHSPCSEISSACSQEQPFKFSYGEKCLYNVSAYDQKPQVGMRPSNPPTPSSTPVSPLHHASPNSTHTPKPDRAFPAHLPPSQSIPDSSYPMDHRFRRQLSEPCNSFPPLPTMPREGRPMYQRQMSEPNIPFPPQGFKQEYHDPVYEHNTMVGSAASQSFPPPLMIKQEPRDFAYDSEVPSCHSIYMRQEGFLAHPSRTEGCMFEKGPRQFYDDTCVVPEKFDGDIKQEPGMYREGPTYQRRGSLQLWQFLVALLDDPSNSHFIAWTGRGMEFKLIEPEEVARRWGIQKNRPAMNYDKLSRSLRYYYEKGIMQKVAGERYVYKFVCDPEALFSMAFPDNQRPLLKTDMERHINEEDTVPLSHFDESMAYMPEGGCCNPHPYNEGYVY

Chain of HSF1 (Q00613 whole entry): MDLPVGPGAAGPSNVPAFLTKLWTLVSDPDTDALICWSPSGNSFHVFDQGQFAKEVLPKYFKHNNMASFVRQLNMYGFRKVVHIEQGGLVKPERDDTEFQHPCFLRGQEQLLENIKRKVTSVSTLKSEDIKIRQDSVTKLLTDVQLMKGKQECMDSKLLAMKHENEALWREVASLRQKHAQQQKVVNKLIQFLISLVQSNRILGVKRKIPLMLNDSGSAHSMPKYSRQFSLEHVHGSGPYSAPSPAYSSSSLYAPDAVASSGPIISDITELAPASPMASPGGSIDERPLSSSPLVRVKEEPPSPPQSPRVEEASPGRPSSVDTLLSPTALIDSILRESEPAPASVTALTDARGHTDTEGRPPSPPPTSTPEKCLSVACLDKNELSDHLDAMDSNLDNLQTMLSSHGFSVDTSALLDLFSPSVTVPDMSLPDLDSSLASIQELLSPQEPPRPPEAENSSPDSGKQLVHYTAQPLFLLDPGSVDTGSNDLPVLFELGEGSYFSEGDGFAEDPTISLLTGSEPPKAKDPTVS
Chain of ELF4 (Q99607 whole entry): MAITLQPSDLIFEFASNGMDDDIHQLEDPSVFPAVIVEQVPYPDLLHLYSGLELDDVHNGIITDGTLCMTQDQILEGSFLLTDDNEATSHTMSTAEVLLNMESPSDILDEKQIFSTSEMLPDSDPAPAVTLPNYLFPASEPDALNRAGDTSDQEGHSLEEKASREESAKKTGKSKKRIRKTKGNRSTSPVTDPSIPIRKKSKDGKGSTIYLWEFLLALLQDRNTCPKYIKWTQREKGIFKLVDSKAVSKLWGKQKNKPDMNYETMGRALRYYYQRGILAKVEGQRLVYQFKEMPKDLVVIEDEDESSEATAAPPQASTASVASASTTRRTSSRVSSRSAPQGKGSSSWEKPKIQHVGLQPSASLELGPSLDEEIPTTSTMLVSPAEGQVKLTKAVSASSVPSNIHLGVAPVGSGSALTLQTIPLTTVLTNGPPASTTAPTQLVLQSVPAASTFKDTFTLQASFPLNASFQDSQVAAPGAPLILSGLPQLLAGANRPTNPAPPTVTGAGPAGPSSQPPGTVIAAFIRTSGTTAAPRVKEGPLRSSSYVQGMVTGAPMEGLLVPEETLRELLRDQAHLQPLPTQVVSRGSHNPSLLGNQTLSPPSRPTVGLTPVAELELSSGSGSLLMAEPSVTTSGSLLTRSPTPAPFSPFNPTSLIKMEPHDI
Chain of ETV5 (P41161 whole entry): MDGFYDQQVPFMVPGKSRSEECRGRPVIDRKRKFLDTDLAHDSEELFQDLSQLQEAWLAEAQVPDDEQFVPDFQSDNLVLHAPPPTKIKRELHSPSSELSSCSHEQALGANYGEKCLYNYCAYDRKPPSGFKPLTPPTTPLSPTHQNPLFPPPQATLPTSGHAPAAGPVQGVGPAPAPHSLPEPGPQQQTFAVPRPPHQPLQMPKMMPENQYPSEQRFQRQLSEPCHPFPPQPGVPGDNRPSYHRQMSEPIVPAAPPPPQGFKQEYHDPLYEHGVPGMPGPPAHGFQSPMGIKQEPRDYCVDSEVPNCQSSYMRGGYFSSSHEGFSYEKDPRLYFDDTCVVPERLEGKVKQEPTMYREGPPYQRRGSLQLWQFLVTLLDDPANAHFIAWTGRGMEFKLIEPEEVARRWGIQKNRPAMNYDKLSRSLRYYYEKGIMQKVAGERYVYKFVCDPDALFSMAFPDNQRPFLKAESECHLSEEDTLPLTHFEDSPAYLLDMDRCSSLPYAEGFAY
Chain of ELF1 (P32519 whole entry): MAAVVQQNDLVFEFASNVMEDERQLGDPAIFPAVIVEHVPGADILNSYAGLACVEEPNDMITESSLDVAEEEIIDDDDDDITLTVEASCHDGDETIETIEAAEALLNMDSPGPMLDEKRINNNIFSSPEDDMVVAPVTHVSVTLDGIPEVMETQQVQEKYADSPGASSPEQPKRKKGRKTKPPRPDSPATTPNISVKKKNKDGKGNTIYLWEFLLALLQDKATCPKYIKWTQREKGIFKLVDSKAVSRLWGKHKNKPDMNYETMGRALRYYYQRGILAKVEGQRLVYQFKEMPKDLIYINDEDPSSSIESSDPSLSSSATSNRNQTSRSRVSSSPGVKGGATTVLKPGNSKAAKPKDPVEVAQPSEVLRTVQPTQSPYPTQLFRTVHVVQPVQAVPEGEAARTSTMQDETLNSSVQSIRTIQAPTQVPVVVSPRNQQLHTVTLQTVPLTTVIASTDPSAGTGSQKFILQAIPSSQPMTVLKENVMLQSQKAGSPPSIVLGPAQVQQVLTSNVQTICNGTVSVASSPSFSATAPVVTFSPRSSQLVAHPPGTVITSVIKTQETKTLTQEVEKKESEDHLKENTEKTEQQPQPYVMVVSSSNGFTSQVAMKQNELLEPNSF
Chain of SPIB (Q01892 whole entry): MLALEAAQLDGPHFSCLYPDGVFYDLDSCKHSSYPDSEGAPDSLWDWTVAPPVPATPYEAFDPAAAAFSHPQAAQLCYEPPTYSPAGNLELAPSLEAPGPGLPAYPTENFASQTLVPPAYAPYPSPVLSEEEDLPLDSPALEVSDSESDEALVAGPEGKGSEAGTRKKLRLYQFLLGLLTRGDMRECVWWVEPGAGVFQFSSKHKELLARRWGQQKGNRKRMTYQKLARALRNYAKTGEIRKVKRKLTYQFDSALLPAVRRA

In the case of CTCGCG, the binding signal was 1.47 fold enrichment (6-mer frequency, TF over GST control) with FLI1; 1.35 fold enrichment (6-mer frequency, TF over GST control) with ELK1; 1.55 fold enrichment (6-mer frequency, TF over GST control) with GABPA; 1.42 fold enrichment (6-mer frequency, TF over GST control) in the test with ERG; 1.41 fold enrichment (6-mer frequency, TF over GST control) with ELF1; 1.32 fold enrichment (6-mer frequency, TF over GST control) with EHF. Moreover, the binding signal was 1.39 fold enrichment (6-mer frequency, TF over GST control) with SPI1; 1.45 fold enrichment (6-mer frequency, TF over GST control) with SPIB; 1.34 fold enrichment (6-mer frequency, TF over GST control) in the test with ELK3; 1.35 fold enrichment (6-mer frequency, TF over GST control) with FEV; 1.48 fold enrichment (6-mer frequency, TF over GST control) with ETV5; 1.55 fold enrichment (6-mer frequency, TF over GST control) in the test with HSF1. Moreover, the binding signal in the test with SPIC is 1.3 fold enrichment (6-mer frequency, TF over GST control); in the test with ELF4, 1.48 fold enrichment (6-mer frequency, TF over GST control); in the test with ELK4, 1.59 fold enrichment (6-mer frequency, TF over GST control); with ETV2, 1.39 fold enrichment (6-mer frequency, TF over GST control); in the test with ELF3 it was 1.53 fold enrichment (6-mer frequency, TF over GST control); with CRX, 1.3 fold enrichment (6-mer frequency, TF over GST control). Further, in the test with ETV1, the binding signal was 1.47 fold enrichment (6-mer frequency, TF over GST control).

The values above are taken from paper PMC7862700, “An all-to-all approach to the identification of sequence-specific readers for epigenetic DNA modifications on cytosine”.
